Pf growth 48h = inhibits P. falciparum growth in the first generation, 48 h; P. falciparum luciferase growth in erythrocytes, 48 h; Potency, µM (highest dose often 28.7 µM), most hits filed as inhibitors; hit rate 5.9% among 310,000; AID 504832
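Parasite viability was followed by luminescence of a genomically integrated firefly luciferase. Cultures held 0.1% parasitemia at 2% hematocrit (final), incubated under 5% CO2 at 37 C.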
Sm TGR block = blocks Schistosoma mansoni thioredoxin glutathione reductase; purified TGR, DTNB reduction, TNB absorbance 405 nm; Potency, µM (titrated, usually from 114 µM), usual class: inhibitors; hit rate 3% among 360,000; AID 485364; further: nearly all actives have a fitted effect of over 60% in size
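First, TGR (20 nM dispensed) and NADPH were mixed with compound. Second, a 15 min room-temperature incubation followed. Third, further NADPH and then DTNB were added to start the reaction. Finally, TNB absorbance was monitored kinetically.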
Pf growth 96h = inhibits malaria parasite growth, 96 h; P. falciparum luciferase reporter growth, 96 h; Potency, µM (top dose mostly 28.7 µM), usual class: inhibitors; hit rate 6.9% among 320,000; AID 504834
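Plates of compound plus infected erythrocytes (2% hematocrit, 0.05% parasitemia final) incubate 96 hours, 37 C, 5% CO2. Detection reagent added; reduced luminescence from the parasites' luciferase reporter flags inhibition.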
Shiga toxin inh = Shiga toxin inhibition; Vero cells, Shiga toxin protein synthesis inhibition reporter; inhibition, % at 38.7 µM; hit rate 9.2% among 290,000; in the data active means inhibition mostly above about 28%, no sharp cut-off; inactive means mostly below about 43%
NS1 inh = blocks influenza NS1 protein function; AID 2326; Potency, µM (top dose mostly 46.1 µM); hit rate 0.4% among 270,000; calls by dose curve; further: actives are rising curves; nearly all actives have a fitted effect of over 50% in size
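OD600 was taken as the measure of yeast growth restored by compound in an NS1-expressing S. cerevisiae strain. Cells had been washed out of glucose medium and diluted 1:100 into galactose -URA medium, pH 6.0.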
Cycloheximide cs = affects cycloheximide protein synthesis inhibition readout, counter-screen; hit rate 12% among 300,000; cell reporter, cycloheximide protein synthesis inhibition counterscreen; max response, %; in the data active means max response mostly above about 13%, no sharp cut-off; inactive means mostly below about 14%; further: read at 38.3 µM for the half of the compounds with a filed dose
Numbers stand for hits; 0 = inactive; ? = inconclusive; - = no result shown; [ ] = remark or other dose. Sampled rows, rich in hits. Any-hit rate of the full collection: about 21%. Unless noted, the call rests on the fitted dose curve; in most records, active means well fitted curve in the direction sought with a large enough effect; inconclusive means small, poorly fitted or top-dose-only effect, or another doubt; inactive means no such curve, though single readings can be large; an effect the other way counts as inactive or inconclusive.

SMILES	Pf growth 48h	Sm TGR block	Pf growth 96h	Shiga toxin inh	NS1 inh	Cycloheximide cs
S=C1NCCc2ccc(Cl)cc2C1c1ccccc1Cl (stereo unspecified)	12µM	0	?	0	0	0
Cc1cc2ncc(-c3ccc(Cl)cc3)cn2n1	0	0	0	93	-	37
COc1ccc(C(=O)Nc2ccc3nc(N4CCN(C)CC4)cc(C)c3c2)c(OC)c1	7.4µM	0	0	0	0	0
CN(C(=O)c1cccc(NC(=O)c2ccccc2)c1)C1CCCCC1	0	0	0	0	0	0
CCN1C(=O)[C@@H]2[C@@H](c3ccc(-c4ccc(F)cc4)cc3)N3CCCC[C@@]3(C(=O)OC)[C@@H]2C1=O	10µM	?	?	-	-	-
Cc1ccccc1C(=O)Nc1ccc2nc(Nc3cccc(C(F)(F)F)c3)cc(C)c2c1	-	0	-	-	-	-
C/C(=N/NC(=O)c1ccncc1)c1ccc(NC(=O)c2ccc(Cl)cc2Cl)cc1	0	0	0	0	0	63
O=C(CSC1=NS(=O)(=O)c2cc(F)ccc2N1)Nc1ccccc1	0	0	0	-	-	-
Cc1cc(C)n(-c2nc(NCCN(C)C)c3c4c(sc3n2)COC(C)(C)C4)n1	?	0	?	0	0	0
N#CC(CO)(Cc1ccc(OC(F)F)cc1)c1nc2ccccc2[nH]1 (stereo unspecified)	0	0	?	40	0	23
CC(C)CCNC(=O)c1ccc(C2SCC(=O)N2Cc2ccco2)cc1 (stereo unspecified)	?	25µM	0	0	0	0
O=C1NC(=S)CN1c1ccccc1	0	0	0	0	0	0
Cc1ccc(Cl)cc1Nc1nc(-c2sc(NC(=O)c3ccco3)nc2C)cs1	?	0	9.3µM	0	0	0
COc1cccc(-c2csc(N3CCN(C(=O)Nc4ccccc4OC)CC3)n2)c1	?	0	-	0	?	0
Fc1ccc(C2CC(c3ccc(F)cc3)n3ncnc3N2)cc1 (stereo unspecified)	?	0	0	0	0	0
CCC(=O)N1CCc2cc(Br)cc(S(=O)(=O)CCC(=O)N3CCN(c4cc(C)ccc4C)CC3)c21	-	0	-	-	-	-
CCn1c(Cc2ccccc2)nnc1SCC(=O)c1c(N)n(C2CC2)c(=O)[nH]c1=O	?	0	9.3µM	-	-	-
COC(=O)CSC1=C(C#N)C(c2ccccc2)CC(=O)N1 (stereo unspecified)	0	0	9.28µM	0	0	0
O=C(Cc1ccc(Cl)cc1)Nc1ccc2nn(-c3ccccc3)nc2c1	-	0	-	-	-	-
O=C(Nc1cccc(C(=O)O)c1)Nc1cccc2ccccc12	-	0	0	0	0	21
CCOC(=O)c1cc(NC(=O)C2C3C=CC(O3)C2C(=O)O)cc(C(=O)OCC)c1 (stereo unspecified)	?	?	11.7µM	0	0	0
CCO[C@@H]1OC(C(=O)O)=C[C@H](c2ccc3c(c2)OCO3)[C@H]1CCCO	0	0	0	0	0	0
Cc1sc2ncnc(NCc3cccs3)c2c1C	0	0	0	0	0	0
CC1(C(=O)N2CCN(Cc3ccccc3Cl)CC2)CC1(Cl)Cl (stereo unspecified)	0	0	?	120.0	0	19.7
COc1ccccc1NC(=O)c1cccc(S(=O)(=O)N2CCN(c3ccccc3)CC2)c1	?	0	?	-	-	-
SMILES	Pf growth 48h	Sm TGR block	Pf growth 96h	Shiga toxin inh	NS1 inh	Cycloheximide cs
COc1ccc(C)cc1NS(=O)(=O)c1ccc(Cl)nc1	?	0	0	-	-	-
Cc1c(NC(=O)Nc2ccc3c(c2)OCO3)c(=O)n(-c2ccccc2)n1C	0	0	0	0	0	0
COc1ccc(NC(=O)c2cc(S(=O)(=O)N3CCc4ccccc43)cn2C)cc1OC	0	0	0	0	0	0
C=CCNC(=O)c1cn(CC)c2cc(N3CCN(C(=O)c4ccco4)CC3)c(F)cc2c1=O	7.4µM	?	?	0	0	0
COC(=O)c1[nH]c2cccc(Cl)c2c1NC(=O)CN(C)C1CCCCC1	?	0	8.28µM	0	0	0
CCNc1nc2cccnc2s1	0	0	0	0	0	26
COc1ccc(NC(=O)CCCCCn2nnc3ccccc3c2=O)cc1	0	0	0	0	0	0
CCCn1c(=O)c2ccccc2n2c(SCc3c(C(=O)OCC)oc4ccccc34)nnc12	?	0	0	0	0	0
Cn1c(N2CCN(C(c3ccccc3)c3ccccc3)CC2)nc2ccccc21	?	0	13µM	0	0	0
Cc1cc(-c2nnco2)c(C)n1-c1ccccc1	0	0	?	0	0	37
Cc1nn(-c2ccccc2)c(C)c1/C=N/NC(=O)c1cnccn1	0	0	0	0	0	15.8
Cc1ccc(C2N3CC4(C)CN2CC(c2ccccc2)(C3)C4=O)cc1 (stereo unspecified)	-	0	-	-	-	-
O[C@@H](COc1cccc2ccccc12)CN1CCOCC1	-	-	-	-	0	-
Cc1ccc(NC(=O)CCN2CCOCC2)cc1C	0	0	0.928µM	0	0	0
Cc1ccc(CSc2nc3ncccc3[nH]2)cc1	0	0	0	63.7	0	19.6
CCC1CCc2sc(C(=O)N3CCCN(C)CC3)cc2C1 (stereo unspecified)	0	?	0	0	0	23
COc1ccccc1C(=O)Nc1nsc(-c2ccccc2)n1	0	0	0	79	0	49
CCOc1cc(/C=N/NC(=O)Nc2ccccc2)ccc1O	0	0	0	71.5	0	37.2
CC(C)c1ccc(C2c3[nH]c4ccccc4c3C[C@H]3C(=O)N(c4ccccc4C(=O)N4CCC[C@H]4C(=O)O)C(=O)N23)cc1 (stereo partly specified)	6.57µM	0	?	0	0	0
CCOc1ccc(NC(=O)CN2CCN(CC(=O)Nc3ccc(Cl)c(C(F)(F)F)c3)CC2)cc1	-	0	0	0	0	0
CCCCc1nnc(SCc2cc(=O)c3cc(C(=O)OCC)ccc3[nH]2)n1C	-	0	-	-	-	-
ClCc1nnc(-c2cc3c(s2)CCCC3)o1	?	0	10.4µM	67.1	-	49.6
COc1cc(SC)ccc1C(=O)NCC1CCCCC1	?	0	?	74.7	0	27.8
CCC(C)NC(=O)C1(O)c2ccccc2NC(=O)N1c1ccc(C)c(C)c1 (stereo unspecified)	0[0.00184 µM]	0	0	0	0	0
CC1CN(C(=O)CCC(=O)NCc2ccccc2)c2cc(Cl)ccc2O1 (stereo unspecified)	?	0	?	0	0	0
CC1(C)CC(=O)C(C=Nc2cccnc2)=C(O)C1	0	0	0	0	0	0
C=C(C)COc1ccc2c(CC)cc(=O)oc2c1	0	-	0	0	0	21.8
CCOC(=O)C1CCN(Cc2ccc(OC)c(C)c2OC)CC1	0	0	?	0	0	0
